# Among all 84,000 compounds or so, about 110 (0.13%) were called active. The sample holds actives, similar compounds and a random draw of the others, so the mix is not that of the screen. Cut-off read from the data, not from the text of the source: active = inhibition above about 30% (passing the limit was not always enough); inactive = the rest.
# Test system: MgrA (MarR family transcriptional regulator), Staphylococcus aureus Newman
# Test: S. aureus MgrA activity modulators, primary screen, biochemical, S. aureus Newman, fluorescence polarization (AID 602314);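 note: 0% = protein plus DNA without compound and 100% = DNA alone without protein; higher means less MgrA bound to DNA so lower polarization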
# Settings: MgrA-DNA binding, hits give high values, concentration not given here
row,SMILES,inhibition
1,Oc1[nH]c2ccccc2c1C=NCCC1=CCCCC1,5.65% (inactive)
2,Cc1ccc2sc(-c3ccc(NC(=O)C(C)C)cc3)nc2c1,-2.5% (inactive)
3,O=C(Nc1ccccc1-c1nc2ccccc2[nH]1)c1ccccc1Br,-2.6% (inactive)
4,CSc1ncc(C(N)=O)c(N)n1,-4% (inactive)
5,O=C(CC1CCCCC1)NCc1ccco1,1.25% (inactive)
6,O=C(O)c1ccc(Cl)cc1N=Cc1nc(-c2ccc(Br)cc2)oc1O,-0.9% (inactive)
7,CC1OC(O[C@H]2/C=C/C=C/C=C/C=C/C=C/C=C/C=C/[C@H](C)[C@@H](O)[C@@H](C)[C@H](C)OC(=O)CC(O)CC(O)CCC(O)C(O)CC(O)CC3(O)C[C@H](O)C(C(=O)O)C(C2)O3)C(O)[C@H](N)C1O (stereo partly specified),2.9% (inactive)
8,CSc1ncnc2sc(-c3ccccc3)cc12,0.75% (inactive)
9,COc1cc(C2C3=C(CC(C)(C)CC3=O)OC3=C2C(=O)CC(C)(C)C3)c(Br)cc1OCC(=O)O,3.4% (inactive)
10,CCCN(CCC)S(=O)(=O)c1cccc2c(N)cccc12,-2.2% (inactive)
11,O=C(O)C1CCCCC1C(=O)Nc1ccc2[nH]c(=S)sc2c1 (stereo unspecified),6.3% (inactive)
12,CCOC(=O)c1sc(SC)c2c1CC(c1ccc(C)cc1)CC2=O (stereo unspecified),-0.2% (inactive)
13,CN(C(=O)c1cc2nc(-c3ccco3)cc(C(F)(F)F)n2n1)c1ccc(OC(F)(F)F)cc1,-0.95% (inactive)
14,O=c1[nH]c2ccccc2c(=O)n1NS(=O)(=O)c1ccc2ccccc2c1,1.35% (inactive)
15,CCOC(=O)N1CCN(Cc2nc3c(c(=O)n(C)c(=O)n3C)n2CC)CC1,6.15% (inactive)
16,NC(=O)c1sccc1NS(=O)(=O)c1ccc(Cl)c(Cl)c1,2.05% (inactive)
17,CC(=O)Nc1ccc(-c2nc(-c3ccccc3)c3cc(C)ccc3n2)cc1,0.5% (inactive)
18,Cc1ccc(-c2nn(CCC(=O)Nc3cccc(C(F)(F)F)c3)c(=O)c3ccccc23)cc1,0.65% (inactive)
19,Cn1cnnc1SCc1ccc(Cl)cc1,-1.45% (inactive)
20,CCN1CCCc2cc(CN(CCN3CCOCC3)C(=S)Nc3c(C)cc(C)cc3C)ccc21,4.95% (inactive)
21,C=CCNC(=O)c1ccc2nc(-c3ccco3)c(-c3ccco3)nc2c1,59.2% (active)

row,SMILES,inhibition
1,O=C(O)COc1ccc(NC(=O)c2ccccc2F)cc1,-2.2% (inactive)
2,CCC(NC(=O)Nc1cc(C)cc(C)c1)c1c(-n2cccc2)sc2c1CCN(CC)C2 (stereo unspecified),1% (inactive)
3,Cc1nc2ccc(C(=O)OCCC(F)(F)F)cc2[nH]1,-0.25% (inactive)
4,CC1(C)COC(c2cccc(C#N)c2)OC1,-1.45% (inactive)
5,C=CCNC(=O)c1ccc(OCC=C)cc1,0.4% (inactive)
6,COc1ccccc1N1C(=O)C(=Cc2ccco2)C(=O)N(c2ccccc2OC)C1=O,2.2% (inactive)
7,N#CCc1ccc(OCc2ccc(Cl)c(Cl)c2)cc1,-1.9% (inactive)
8,CC1=C(C(=O)OCC2CCCCC2)C(c2ccccc2OCc2ccccc2)NC(=O)N1 (stereo unspecified),-1.8% (inactive)
9,CN1C(=O)C2N=NN(c3ccccc3)C2C1=O (stereo unspecified),1.8% (inactive)
10,Cc1nc(SCSc2nc3ccccc3s2)nc2c1CCCC2,0.6% (inactive)
11,Cc1cccc(CN2C(=O)CSc3nc(C)cc(C)c32)c1,-0.45% (inactive)
12,Cn1c(-c2ccccc2)c[n+]2c1CCCCC2,-2.6% (inactive)
13,N#CCCN(C1CCCCC1)S(=O)(=O)c1ccc(Br)cc1,-0.95% (inactive)
14,CCOC(=O)c1sc(NC(=O)c2sc3ccccc3c2Cl)nc1-c1ccccc1,-3.1% (inactive)
15,Cc1ccc2c(c1)NC(c1cc(Cl)cc(Cl)c1O)c1cccn1-2 (stereo unspecified),0.6% (inactive)
16,CC(=O)Oc1ccc(OC(C)=O)c2c1C1C=CC2CC1,-2.5% (inactive)
17,C=CCSc1nc2c(c(=O)[nH]c(=O)n2C)n1C/C=C(\C)Cl,3% (inactive)
18,O=C(OC(C(=O)c1ccccc1)c1ccccc1)c1cccc(O)c1 (stereo unspecified),-1% (inactive)
19,Cn1nnc(NC(=O)COc2ccccc2)n1,-1.4% (inactive)
20,CC1CCCN(c2ncccc2C(=O)NCC2CCCO2)C1 (stereo unspecified),1.1% (inactive)

# Source: PubChem BioAssay AID602314 (ICCB-Longwood Screening Facility, Harvard Medical School, 2012)
